Pf growth 96h = inhibits malaria parasite growth, 96 h; P. falciparum luciferase reporter growth, 96 h; Potency, µM (top dose mostly 28.7 µM), for the others: top-dose activity change, negative = inhibition, usual class: inhibitors; 320,000 tested, 6.9% active; also: potency is read from the fitted curve at half-maximal effect; % is scaled to controls: 0 for no effect and ±100 for the full control effect
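Two-generation exposure (96 h) targets delayed-death phenotype. Reporter parasites carrying integrated firefly luciferase, in red cells at 2% hematocrit and 0.05% parasitemia final, kept at 37 C, 5% CO2; luminescence loss indicates inhibition.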
LASV entry inh = inhibitors of Lassa virus binding or cell entry; Lassa virus pseudotype entry inhibition, cell reporter; Potency, µM (series often up to 37.9 µM), for the others: top-dose activity change, negative = inhibition, usual class: inhibitors; 300,000 tested, 1.2% active; AID 540256; calls by dose curve; tested in HEK293 cells; also: potency is read from the fitted curve at half-maximal effect; % is scaled to controls: 0 for no effect and ±100 for the full control effect; nearly all actives have a fitted effect of over 50% in size
Shiga toxin inh = blocks Shiga toxin action in Vero cells | 290,000 tested, 9.2% active | inhibition, % at 38.7 µM | Vero cells, Shiga toxin protein synthesis inhibition reporter; in the data active = inhibition mostly above about 28%, no sharp cut-off; inactive = mostly below about 43%; also: 0% is about no effect
Cycloheximide cs = affects cycloheximide protein synthesis inhibition readout, counter-screen | cell reporter, cycloheximide protein synthesis inhibition counterscreen | max response, % | 300,000 tested, 12% active; in the data active = max response mostly above about 13%, no sharp cut-off; inactive = mostly below about 14%; also: read at 38.3 µM for the half of the compounds with a filed dose; 0% is about no effect
Marburg entry inh = Marburg virus entry inhibition. Marburg virus pseudotyped entry inhibition, cell reporter. 300,000 tested, 1.8% active. Potency, µM (series often up to 37.8 µM), for inactives: top-dose activity change, negative = inhibition, usual class: inhibitors; calls by dose curve; tested in HEK293 cells; also: potency is read from the fitted curve at half-maximal effect; % is scaled to controls: 0 for no effect and ±100 for the full control effect
Pf growth 48h = P. falciparum growth inhibition at 48 hours (one generation) | P. falciparum luciferase growth in erythrocytes, 48 h | Potency, µM (titrated, usually from 28.7 µM), for the others: top-dose activity change, negative = inhibition, usual class: inhibitors | 310,000 tested, 5.9% active | AID 504832; also: potency is read from the fitted curve at half-maximal effect; % is scaled to controls: 0 for no effect and ±100 for the full control effect
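Luciferase-expressing P. falciparum in infected erythrocytes (2% hematocrit, 0.1% parasitemia final) in RPMI 1640/0.5% Albumax were exposed to compound for 48 hours at 37 C, 5% CO2; growth read as luminescence.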
The depositor's hits bear a star; [ ] = another dose, or the depositor's remark. This is a sample that favours compounds with a hit; in the whole collection about 19% have one here. Unless noted, calls follow the shape of the dose curve; as a rule, active = well fitted inhibition curve with a large enough effect; inconclusive = small, poorly fitted or top-dose-only effect, or another doubt; inactive = no such curve, though single readings can be large or run the other way.

Screening Cc1cccc(NC(=O)COc2ccc3c(c2)CCC3)n1 returned Pf growth 96h 56%, LASV entry inh 12%[46.1 µM], Marburg entry inh -29% and Pf growth 48h 56%.
`Nc1ccc(-c2nc3ccc(N)cc3o2)cc1` gave Pf growth 96h 82%, Shiga toxin inh 35 and Cycloheximide cs 39*.
For CC(C)c1ccc(-c2c(C#N)c(N)nc(SCC(=O)N3CCCCCC3)c2C#N)cc1 the results were Pf growth 96h 5.2µM*, LASV entry inh -14%, Shiga toxin inh -18, Cycloheximide cs -4 and Marburg entry inh inconclusive.
`O=C(Nc1cccc(Cl)c1)c1csc(-c2ccccc2)n1` gave Pf growth 96h 61%, LASV entry inh -27%, Shiga toxin inh 98, Cycloheximide cs 43*, Marburg entry inh -18% and Pf growth 48h 19%.
For Cc1ccc(NC(=O)N2CCC(C(=O)c3ccc(F)cc3)CC2)cc1 the results were Pf growth 96h -6%, LASV entry inh 2%[46.1 µM], Shiga toxin inh 13, Cycloheximide cs 11, Marburg entry inh -29%[46.1 µM] and Pf growth 48h -9%.
Screening CCOC(=O)c1ccc2c(c1)nc(COc1ccc(OC)cc1)n2CC returned Pf growth 96h 9.3µM*, LASV entry inh -10%, Shiga toxin inh -12, Cycloheximide cs -4 and Marburg entry inh -2%.
`COc1ccc(-n2c(NCCN(C)C)nc3sc4c(c3c2=O)CCCCC4)cc1` gave Pf growth 96h inconclusive, LASV entry inh -19%, Shiga toxin inh -28, Cycloheximide cs -1 and Marburg entry inh 23µM*.
`CCO[C@@H]1OC(C(=O)NC2CC2)=C[C@H](c2ccccc2)[C@H]1CCCO` gave Pf growth 96h 3%, Shiga toxin inh 12, Cycloheximide cs 11 and Pf growth 48h 5%.
`Cc1cccc(NCc2nc(-c3ccccc3)no2)c1` gave Pf growth 96h 5%, Shiga toxin inh 41 and Cycloheximide cs 36*.
`COc1ccc(NC(=O)CN(C)S(=O)(=O)c2ccc(Cl)cc2)cc1Cl` gave Pf growth 96h 156%, LASV entry inh -16%, Shiga toxin inh -8, Cycloheximide cs -2, Marburg entry inh -28% and Pf growth 48h 19%.
O=C(Nc1ccc(F)cc1)C(c1ccccc1)N1CCN(S(=O)(=O)c2ccccc2)CC1 (stereo not given) was read as Pf growth 96h inconclusive, LASV entry inh inconclusive, Shiga toxin inh -18, Cycloheximide cs 0, Marburg entry inh -6% and Pf growth 48h -12%.
`Cc1ccc(N2C(=O)CC(N3CCc4ccccc43)C2=O)cc1Cl` (stereo not given) gave Pf growth 96h inconclusive, LASV entry inh inconclusive, Shiga toxin inh -18, Cycloheximide cs 12, Marburg entry inh inconclusive and Pf growth 48h 27%.
`COc1cc(-c2[nH]ncc2CN(C)Cc2nonc2C)cc(OC)c1OC` gave Pf growth 96h 1.7µM*, Shiga toxin inh -5, Cycloheximide cs -3 and Pf growth 48h inconclusive.
For O=C(NC(=S)N(Cc1ccccc1)Cc1ccccc1)C1CCCCC1 the results were Pf growth 96h inconclusive, LASV entry inh -17%, Shiga toxin inh -12, Cycloheximide cs 8, Marburg entry inh -7%[46.1 µM] and Pf growth 48h inconclusive.
For CCn1c(CSCc2ccc(Cl)cc2)n[nH]c1=S the results were Pf growth 96h 28%, LASV entry inh -22%[46.1 µM], Shiga toxin inh -6, Cycloheximide cs -4, Marburg entry inh inconclusive and Pf growth 48h inconclusive.
Screening Cc1cc(C(=O)Nc2ccc(C)c(C)c2)n(-c2ccccc2)n1 returned Pf growth 96h 3%, LASV entry inh -29%, Shiga toxin inh 1, Cycloheximide cs 1, Marburg entry inh 8% and Pf growth 48h -8%[0.00184 µM].
Screening Cc1nc(C#N)c(N/N=C/c2c(F)cccc2Cl)o1 returned Pf growth 96h 30%, LASV entry inh 3%, Shiga toxin inh 35, Cycloheximide cs 28*, Marburg entry inh 2% and Pf growth 48h 68%.
`CC(C)CCNC(=O)C(c1ccncc1)N(Cc1cccs1)C(=O)Cn1nnc(-c2ccc(F)cc2)n1` (stereo not given) gave Pf growth 96h 62%, LASV entry inh -1%, Shiga toxin inh 2, Cycloheximide cs -2, Marburg entry inh -33% and Pf growth 48h 15µM*.
`O=C(NCCCN1CCCC1)C1CCC(=O)N1C1CCCCC1` (stereo not given) gave Pf growth 96h 7%, LASV entry inh -11%, Shiga toxin inh -20, Cycloheximide cs -8, Marburg entry inh 2% and Pf growth 48h 30%.
